Rce1 inh = yeast Rce1p protease inhibitors, primary screen, biochemical, fluorescence, cell-free homogeneous | CAAX prenyl protease 2 (Saccharomyces cerevisiae (strain ATCC 204508 / S288c)), Q03530 | yeast membranes, quenched prenylated peptide cleavage fluorescence | calls only | hit rate 0.27% among 290,000;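 active = fall in fluorescence gain of 50% or more versus controls, with final raw signal at or below 3038400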;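 also: plate controls were neutral control wells for no effect and wells lacking membranes for full effect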
Target sequence (Q03530 whole entry, looked up): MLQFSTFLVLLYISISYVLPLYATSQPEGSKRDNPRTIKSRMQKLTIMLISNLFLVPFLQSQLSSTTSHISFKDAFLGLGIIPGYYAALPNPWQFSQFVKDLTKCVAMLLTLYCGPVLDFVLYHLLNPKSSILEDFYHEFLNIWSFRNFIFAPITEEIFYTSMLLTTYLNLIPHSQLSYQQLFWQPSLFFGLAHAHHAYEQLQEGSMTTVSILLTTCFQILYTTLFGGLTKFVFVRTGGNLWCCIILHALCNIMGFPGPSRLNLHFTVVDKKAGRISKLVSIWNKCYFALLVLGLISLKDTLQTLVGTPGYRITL
HIF activator = HIF pathway transcriptional activators, primary screen, cell-based, U2OS HRE-luciferase, luminescence; U2OS HRE-luciferase reporter; normalized: DMSO 0%, desferrioxamine 100%; activation, % at 7.5 µM (by protocol); hit rate 0.32% among 300,000; AID 1910, 2009;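 active = mean activation of at least 10% of the iron chelator positive control signal, with at least half of replicates also reaching 10%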
C2C12 statin = suppressors of statin myotoxicity in C2C12 myotubes, primary screen, cell-based, single point, plate reader; rescue of ATP level, % at 7.49 µM; hit rate 0.78% among 330,000; C2C12 myotubes + simvastatin, ATP luminescence, 48 h; scaled: DMSO 0, geranylgeraniol control 100;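 active = mean ATP rescue above about 67%, or every replicate alone reaching that limit, limit read from the data, passing the limit was not always enough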;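 also: myotubes were challenged with 10 µM simvastatin during compound exposure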
PGC1a acetyl inh = inhibitors of PGC1a acetylation signal, primary screen, cell-based, U2OS, AlphaScreen, inhibitor mode; AlphaScreen anti-acetyl-lysine; with virally co-expressed GCN5 acetyltransferase; inhibition, % at 15.6 µM; hit rate 0.17% among 350,000; AID 651687, 2012;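 active = every replicate shows inhibition of at least 40%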;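 also: 0% = neutral control wells and 100% = positive control wells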
AI-2 QS modul = Vibrio harveyi AI-2 quorum sensing modulators, primary screen, JMH597 strain, luminescence/OD600 ratio | Vibrio harveyi JMH597 AI-2 luminescence/OD600 ratio, 9 h; active compounds read low; strain lacks LuxN and CqsS sensors; 0 = neutral-control median | activity change, % at 7.5 µM | hit rate 0.4% among 300,000 | AID 2094, 2009; in the data active = activity change below about -75%, passing the limit was not always enough;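 also: luminescence divided by OD600 gain over 9 h not by final OD600 alone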
Starred values were filed as active, the others as inactive; i = inactive; ? = inconclusive; . = no result shown; + = active, no number. Compounds with a hit are over-represented: about 1.3% of the library has one in this group of screens.

SMILES	Rce1 inh	HIF activator	C2C12 statin	PGC1a acetyl inh	AI-2 QS modul
C[C@H](CO)N1C[C@H](C)[C@@H](CN(C)Cc2ccc(-c3ccccc3)cc2)Oc2ccc(NC(=O)Cn3cnnn3)cc2CC1=O	.	.	89.0*	-1.6	.
COc1ccccc1N1CCN(Cc2nc3ccccc3[nH]2)CC1	i	-0.2	-1.4	.	26.8
CN(C)S(=O)(=O)c1cccc(NC(=S)N/N=C/c2cc(Br)ccc2O)c1	i	47.0*	29.7	25.1	338.0
O=C(CCCCn1c(=O)c2ccccc2n(CC(=O)NC2CCCC2)c1=O)NC1CCCC1	i	-0.5	80.6*	-12.5	13.1
C[C@H]1CCCCO[C@H](CN(C)C(=O)C2CCCCC2)[C@@H](C)CN([C@@H](C)CO)C(=O)c2cc(NS(C)(=O)=O)ccc2O1	.	.	-7.4	-9.4	.
C[C@@H]1CN([C@@H](C)CO)C(=O)CCCn2cc(nn2)CO[C@@H]1CN(C)Cc1ccc(Cl)c(Cl)c1	.	.	21.1	12.0	.
O=C(Cc1ccccc1F)Nc1ccc(S(=O)(=O)Nc2ncccn2)cc1	i	0.8	19.0	.	-75.7*
COc1ccc2nc3sc(C(=O)NCCCN4CCc5ccccc5C4)cc3cc2c1	i	2.4	-11.6	.	-2.1
Cc1cc(=O)n2[nH]c(=O)c(N=Nc3ccccc3)c2[nH]1	i	0.0	8.5	?	29.6
ON=C1c2cc(OCCN3CCCCC3)ccc2-c2ccc(OCCN3CCCCC3)cc21	i	16.2*	-7.6	-3.0	8.7
CC(C)c1ccc(/C=C2\SC(=S)N(CCC(=O)NCCCn3ccnc3)C2=O)cc1	+	-1.2	9.0	9.5	-1.2
COc1ccc(CN(CC2CCCO2)S(=O)(=O)c2ccc(-n3cnnn3)c(OC)c2)cc1 (configuration not stated)	i	-0.6	.	6.1	3.3
O=c1c2ccccc2nc(/C=C/c2ccc([N+](=O)[O-])o2)n1CCCO	i	4.5	?	-47.2	-84.2*
Cc1sc2nc(SCC(=O)NCc3ccco3)n(Cc3ccccc3)c(=O)c2c1C	i	0.1	113.6*	-6.1	9.5
CN(C(=O)c1ccc(NC(=O)Cc2ccc(NC(=O)C3CCN(C(=O)CCc4ccccc4)CC3)cc2)cc1)C1CC1	.	.	160.1*	-7.0	.
CC(=O)Nc1nc(NC(=O)/C=C/c2ccccc2)n(-c2ccccc2)n1	i	10.4*	.	.	-32.6
Cc1nc2[nH]c(=O)c3c(n2n1)NC1=C(C(=O)CC(C)(C)C1)C3c1ccccc1 (configuration not stated)	i	-0.2	-7.2	83.6*	5.8
O=C(c1cccc(-c2nnc(-c3ccccc3)o2)c1)N1CCCCC1	i	-6.2	120.8*	-10.7	-15.7
C[C@H]1CN([C@@H](C)CO)C(=O)Cc2cc(N(C)C)ccc2O[C@H]1CN(C)C(=O)Nc1ccc(F)cc1	.	.	.	-3.9	.
O=C(Nc1cccc(F)c1)c1ccccc1	i	1.9	5.6	-0.7	-0.8
C=CCOc1cccc(C2C(C(=O)c3ccc(C)o3)=C(O)C(=O)N2Cc2ccncc2)c1 (configuration not stated)	i	-0.3	110.2*	-8.2	4.1
CC(C)NC(=O)N1CC2(C1)[C@H](c1ccccc1)[C@H](CO)N2CCC(F)(F)F	.	.	.	-2.7	.
CCOC(=O)c1c(NC(=O)CN2C(=O)NC3(CCC(C)CC3)C2=O)sc(C)c1-c1ccc(C)cc1 (configuration not stated)	i	39.0*	.	-4.5	6.5
O=C(NNC(=S)NC(=O)c1ccco1)c1ccc(F)cc1	i	0.5	.	7.2	-103.9*
O=C(c1ccncc1)N1CC(=O)N2[C@H](CO)[C@H](c3ccc(-c4ccccc4)cc3)[C@H]2C1	.	.	.	8.4	.
SMILES	Rce1 inh	HIF activator	C2C12 statin	PGC1a acetyl inh	AI-2 QS modul
O=C(Nc1ccccc1Oc1cccnc1)C1CCCN(Cc2ccccc2O)C1 (configuration not stated)	i	-0.1	10.8	-21.4	6.4
C/C=C/c1ccc2c(c1)O[C@@H](CN(C)C(=O)C1CCC1)[C@H](C)CN([C@@H](C)CO)S2(=O)=O	.	.	-23.0	2.9	.
CCCOc1ccc(C(=O)NNC(=S)NC(=O)c2ccco2)cc1	i	0.1	24.5	.	?
CN(CC(=O)Nc1ccccc1Cl)C(=O)COC(=O)c1ccc(Cl)cc1[N+](=O)[O-]	i	-0.1	-1.1	-9.0	-93.7*
Cc1ccc(O)c(CNc2nccs2)c1	i	0.2	22.7	.	-38.8
Cc1ccc(-c2c(C(=O)N/N=C/c3cccc(Cl)c3)nnn2-c2nonc2N)cc1	+	0.3	-0.4	8.3	19.1
CC(C)NC(=O)Nc1cccc2c1O[C@@H](CN(C)Cc1ccc(Cl)c(Cl)c1)[C@@H](C)CN([C@@H](C)CO)C2=O	.	.	7.9	0.5	.
Nc1ccn(CC(=O)N[C@H](CO)Cc2c[nH]c3ccccc23)c(=O)n1	.	.	124.4*	-7.5	.
CC(C)NC(=O)NCC[C@H]1CC[C@H](NC(=O)Nc2ccccc2)[C@@H](CO)O1	.	.	-0.5	0.9	.
CC(=O)c1ccc(NC(=O)c2ccc([N+](=O)[O-])o2)cc1	i	1.4	22.5	-101.5	-91.4*
CN1CCN(c2ccc(NC(=O)c3ccc([N+](=O)[O-])o3)cc2Cl)CC1	i	-4.0	93.6*	.	101.4
C[C@H](CO)N1C[C@H](C)[C@@H](CN(C)CC2CCCCC2)Oc2ccc(NS(=O)(=O)c3ccc(Cl)cc3)cc2CC1=O	.	.	122.7*	-10.4	.
COCc1c(C(=O)OC)nnn1-c1ccccc1	i	0.0	129.8*	-2.8	19.2
COC(=O)C1=C(C)NC(C)=C(C(=O)OC)C1C1CC=CCC1 (configuration not stated)	i	-0.8	122.5*	2.9	13.7
CS(=O)(=O)N1CCN(C(=O)c2cc(-c3ccncc3)nc3ccc(Cl)cc23)CC1	i	-0.5	107.9*	4.9	6.2
CO[C@H]1CN(C)C(=O)c2ccc(NC(=O)C3CCCC3)cc2OC[C@@H](C)N(C(C)=O)C[C@@H]1C	.	.	-5.9	-14.4	.
